In PubChem BioAssay (EPA / NIEHS):
The source made the active and inactive calls. Rule for the calls: active = hit-call score of the fitted dose curve at least 0.9, where 1 is the maximum; inactive = score below 0.9.

Test: APR_HepG2_MitoMass_24hr: Apredica 24-hour HepG2 Assay for Mitochondrial Mass (AID 2282912)
Conditions: high-content imaging, actives raise or lower the signal
Procedure, shortened: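 HepG2 cells exposed 24 hr to 0.39–200 uM compound, 0.5% v/v DMSO, in duplicate. Stained before fixation with 250 nM MitoTracker Red CMXRos for 30 min, then imaged at 20x with Hoechst nuclei. Fitted in both directions against DMSO.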
In the case of `N#CN=C1SCCN1Cc1ccc(Cl)nc1`, the outcome is reported as “inactive”.
With `CCCC(=NOCC)C1=C(O)CC(CC(C)SCC)CC1=O` (configuration not stated) the outcome was “inactive”.
With `CC1(C)CCC(=Cc2ccc(Cl)cc2)C1(O)Cn1cncn1` (configuration not stated) the outcome was “inactive”.
For `Cc1cc(C)nc(Nc2ccccc2)n1`, the outcome was “inactive”.
For `CCOc1nc(C(Cl)(Cl)Cl)ns1`, the outcome was “inactive”.
For `CC(C)Nc1nc(Cl)nc(NC(C)C)n1`, the outcome was “inactive”.
For `O=c1n(Cl)c(=O)n(Cl)c(=O)n1Cl`, the outcome was “inactive”.
In the case of `CCCN(CC)CC1COC2(CCC(C(C)(C)C)CC2)O1` (configuration not stated), the outcome is reported as “inactive”.
With `Cc1nc(N(C)C)nc(OC(=O)N(C)C)c1C` the outcome was “inactive”.
For `Clc1nc(Cl)nc(Nc2ccccc2Cl)n1`, the outcome was “inactive”.
For `CS(=O)(=O)c1ccc(C(=O)C2C(=O)CCCC2=O)c([N+](=O)[O-])c1`, the outcome was “inactive”.
For `Nc1c(Cl)c(F)nc(OCC(=O)O)c1Cl`, the outcome was “inactive”.
With `CCN(CC)c1nc(C)cc(OP(=S)(OC)OC)n1` the outcome was “inactive”.
For `CCCCC(O)(Cn1cncn1)c1ccc(Cl)cc1Cl` (configuration not stated), the outcome was “inactive”.
In the case of `COc1ccc(-c2ccccc2)cc1NNC(=O)OC(C)C`, the outcome is reported as “inactive”.
With `CSC(=O)c1c(C(F)F)nc(C(F)(F)F)c(C(=O)SC)c1CC(C)C` the outcome was “inactive”.
In the case of `CCOC(=O)C(C)OC(=O)c1cc(Oc2ccc(C(F)(F)F)cc2Cl)ccc1[N+](=O)[O-]` (configuration not stated), the outcome is reported as “inactive”.
For `O=P(O)(O)CCCl`, the outcome was “inactive”.
With `COCC(C)N(C(=O)CCl)c1c(C)csc1C` (configuration not stated) the outcome was “inactive”.
With `COC(=O)c1c(C(F)F)nc(C(F)(F)F)c(C2=NCCS2)c1CC(C)C` the outcome was “inactive”.
With `CCN(CC)C(=O)C(C)Oc1cccc2ccccc12` (configuration not stated) the outcome was “inactive”.
For `CNC(=O)N(C)c1nnc(C(C)(C)C)s1`, the outcome was “inactive”.
With `CCOP(=O)(OCC)Oc1nc(Cl)c(Cl)cc1Cl` the outcome was “inactive”.
In the case of `CC(C)C1(C)N=C(c2ncccc2C(=O)O)NC1=O` (configuration not stated), the outcome is reported as “inactive”.
In the case of `CC(C)N1C(=O)c2ccccc2NS1(=O)=O`, the outcome is reported as “inactive”.
For `COC(=O)NC(=S)Nc1ccccc1NC(=S)NC(=O)OC`, the outcome was “inactive”.
With `CC(C)(C)C(=O)C(Oc1ccc(Cl)cc1)n1cncn1` (configuration not stated) the outcome was “inactive”.
With `CCC(C)n1c(=O)[nH]c(C)c(Br)c1=O` (configuration not stated) the outcome was “inactive”.
For `CCNP(=S)(OC)O/C(C)=C/C(=O)OC(C)C` (configuration not stated), the outcome was “inactive”.
In the case of `CC(C)NC(=O)N1CC(=O)N(c2cc(Cl)cc(Cl)c2)C1=O`, the outcome is reported as “inactive”.
For `CCCCOCN(C(=O)CCl)c1c(CC)cccc1CC`, the outcome was “inactive”.
With `O=C(O)c1c(Cl)ccc2cc(Cl)cnc12` the outcome was “inactive”.
For `CO/N=C(/C1=NOCCO1)c1ccccc1Oc1ncnc(Oc2ccccc2Cl)c1F`, the outcome was “inactive”.
With `CC1(C)C(C=C(Cl)Cl)C1C(=O)OC(C#N)c1cccc(Oc2ccccc2)c1` (configuration not stated) the outcome was “inactive”.
For `Nc1c(Cl)c(Cl)nc(C(=O)O)c1Cl`, the outcome was “inactive”.
For `CC1(C)CON(Cc2ccccc2Cl)C1=O`, the outcome was “inactive”.

Test: APR_HepG2_p53Act_24hr: Apredica 24-hour HepG2 Assay for p53 Activation (AID 2282913);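 note: p53 protein immunofluorescence averaged per cell in HepG2 with Hoechst nuclei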
Conditions: high-content imaging, actives raise or lower the signal
Procedure, shortened: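 HepG2 cells exposed 24 h to compounds at 0.39–200 uM in duplicate, 0.5% v/v DMSO final; fixed, permeabilized, stained with anti-p53 antibody and Hoechst 33342; fluorescence imaging; bidirectional curve fit versus DMSO.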
For `CCCC(=NOCC)C1=C(O)CC(CC(C)SCC)CC1=O` (configuration not stated), the outcome was “inactive”.
With `Cc1cc(C)nc(Nc2ccccc2)n1` the outcome was “inactive”.
For `CC(C)Nc1nc(Cl)nc(NC(C)C)n1`, the outcome was “inactive”.
With `CCCN(CC)CC1COC2(CCC(C(C)(C)C)CC2)O1` (configuration not stated) the outcome was “inactive”.
For `CS(=O)(=O)c1ccc(C(=O)C2C(=O)CCCC2=O)c([N+](=O)[O-])c1`, the outcome was “inactive”.
In the case of `Nc1c(Cl)c(F)nc(OCC(=O)O)c1Cl`, the outcome is reported as “inactive”.
For `COc1ccc(-c2ccccc2)cc1NNC(=O)OC(C)C`, the outcome was “inactive”.
With `O=P(O)(O)CCCl` the outcome was “inactive”.
With `CNC(=O)N(C)c1nnc(C(C)(C)C)s1` the outcome was “inactive”.
With `COC(=O)NC(=S)Nc1ccccc1NC(=S)NC(=O)OC` the outcome was “inactive”.

Test: APR_HepG2_CellCycleArrest_72hr: Apredica 72-hour HepG2 Assay for Cell Cycle Arrest (AID 2282914)
Conditions: high-content imaging, actives raise or lower the signal
Procedure, shortened: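 HepG2 cells exposed 72 h in duplicate to 0.39–200 uM compound, 0.5% DMSO final. Formaldehyde-fixed, Hoechst 33342-stained nuclei imaged at 20x, six fields per well; DNA content per valid cell quantified by cell-cycle image analysis, bidirectional fit versus DMSO.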
With `N#CN=C1SCCN1Cc1ccc(Cl)nc1` the outcome was “inactive”.
With `CCCC(=NOCC)C1=C(O)CC(CC(C)SCC)CC1=O` (configuration not stated) the outcome was “inactive”.
For `CC1(C)CCC(=Cc2ccc(Cl)cc2)C1(O)Cn1cncn1` (configuration not stated), the outcome was “inactive”.
For `Cc1cc(C)nc(Nc2ccccc2)n1`, the AC50 was 61.8 µM (active).
In the case of `CCOc1nc(C(Cl)(Cl)Cl)ns1`, the outcome is reported as “inactive”.
With `CC(C)Nc1nc(Cl)nc(NC(C)C)n1` the outcome was “inactive”.
For `O=c1n(Cl)c(=O)n(Cl)c(=O)n1Cl`, the outcome was “inactive”.
With `CCCN(CC)CC1COC2(CCC(C(C)(C)C)CC2)O1` (configuration not stated) the outcome was “inactive”.
For `Cc1nc(N(C)C)nc(OC(=O)N(C)C)c1C`, the outcome was “inactive”.
In the case of `Clc1nc(Cl)nc(Nc2ccccc2Cl)n1`, the outcome is reported as “inactive”.
For `CS(=O)(=O)c1ccc(C(=O)C2C(=O)CCCC2=O)c([N+](=O)[O-])c1`, the outcome was “inactive”.
For `Nc1c(Cl)c(F)nc(OCC(=O)O)c1Cl`, the outcome was “inactive”.
In the case of `CCN(CC)c1nc(C)cc(OP(=S)(OC)OC)n1`, the outcome is reported as “inactive”.
For `CCCCC(O)(Cn1cncn1)c1ccc(Cl)cc1Cl` (configuration not stated), the outcome was “inactive”.
With `COc1ccc(-c2ccccc2)cc1NNC(=O)OC(C)C` the outcome was “inactive”.
With `CSC(=O)c1c(C(F)F)nc(C(F)(F)F)c(C(=O)SC)c1CC(C)C` the outcome was “inactive”.
In the case of `CCOC(=O)C(C)OC(=O)c1cc(Oc2ccc(C(F)(F)F)cc2Cl)ccc1[N+](=O)[O-]` (configuration not stated), the outcome is reported as “inactive”.
With `O=P(O)(O)CCCl` the outcome was “inactive”.
In the case of `COCC(C)N(C(=O)CCl)c1c(C)csc1C` (configuration not stated), the outcome is reported as “inactive”.
With `COC(=O)c1c(C(F)F)nc(C(F)(F)F)c(C2=NCCS2)c1CC(C)C` the outcome was “inactive”.
With `CCN(CC)C(=O)C(C)Oc1cccc2ccccc12` (configuration not stated) the AC50 was 106 µM (active).
In the case of `CNC(=O)N(C)c1nnc(C(C)(C)C)s1`, the outcome is reported as “inactive”.
In the case of `CCOP(=O)(OCC)Oc1nc(Cl)c(Cl)cc1Cl`, the outcome is reported as “inactive”.
For `CC(C)C1(C)N=C(c2ncccc2C(=O)O)NC1=O` (configuration not stated), the outcome was “inactive”.
In the case of `CC(C)N1C(=O)c2ccccc2NS1(=O)=O`, the outcome is reported as “inactive”.
With `COC(=O)NC(=S)Nc1ccccc1NC(=S)NC(=O)OC` the AC50 was 100 µM (active).
With `CC(C)(C)C(=O)C(Oc1ccc(Cl)cc1)n1cncn1` (configuration not stated) the AC50 was 82.2 µM (active).
With `CCC(C)n1c(=O)[nH]c(C)c(Br)c1=O` (configuration not stated) the outcome was “inactive”.
For `CCNP(=S)(OC)O/C(C)=C/C(=O)OC(C)C` (configuration not stated), the outcome was “inactive”.
In the case of `CC(C)NC(=O)N1CC(=O)N(c2cc(Cl)cc(Cl)c2)C1=O`, the outcome is reported as “inactive”.
In the case of `CCCCOCN(C(=O)CCl)c1c(CC)cccc1CC`, the outcome is reported as “inactive”.
For `O=C(O)c1c(Cl)ccc2cc(Cl)cnc12`, the outcome was “inactive”.
In the case of `CO/N=C(/C1=NOCCO1)c1ccccc1Oc1ncnc(Oc2ccccc2Cl)c1F`, the outcome is reported as “inactive”.
With `CC1(C)C(C=C(Cl)Cl)C1C(=O)OC(C#N)c1cccc(Oc2ccccc2)c1` (configuration not stated) the outcome was “inactive”.
With `Nc1c(Cl)c(Cl)nc(C(=O)O)c1Cl` the outcome was “inactive”.
With `CC1(C)CON(Cc2ccccc2Cl)C1=O` the outcome was “inactive”.
